Compound activity as filed in PubChem.
Rows were chosen to be rich in hits. Some 3.4% of all compounds tested hit in one or more screens of this group.
GPR151 ag – activators of human GPR151. PathHunter beta-arrestin GPR151 cells, luminescence. activation, % at 11.2 µM. hit rate 1% among 650,000. AID 1508602; in the data active = activation above about 4.9%
TEAD-YAP inh – TEAD-YAP interaction inhibition; inhibition, % at 9.12 µM; HEK-TIYL cells, TEAD-Gal4/YAP UAS-luciferase luminescence; hit rate 1.4% among 640,000; AID 1259422; in the data active = inhibition above about 32%
MITF inh – inhibitors of human MITF | AlphaScreen MITF homodimerization, bead proximity signal | O75030 | AID 1259374 | inhibition, % at 2.6 µM | hit rate 0.91% among 650,000; in the data active = inhibition above about 50%
FBW7 activator – human FBW7 E3 ligase activation, primary screen. AlphaScreen FBW7–phospho-cyclin E peptide binding, activator screen. normalized activity (activation), % at 26.1 µM. hit rate 0.13% among 650,000; in the data active = normalized activity above about 1.9%;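 note: purified mutant Fbw7 with reduced substrate affinity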
Target sequence (Q969H0 whole entry, looked up): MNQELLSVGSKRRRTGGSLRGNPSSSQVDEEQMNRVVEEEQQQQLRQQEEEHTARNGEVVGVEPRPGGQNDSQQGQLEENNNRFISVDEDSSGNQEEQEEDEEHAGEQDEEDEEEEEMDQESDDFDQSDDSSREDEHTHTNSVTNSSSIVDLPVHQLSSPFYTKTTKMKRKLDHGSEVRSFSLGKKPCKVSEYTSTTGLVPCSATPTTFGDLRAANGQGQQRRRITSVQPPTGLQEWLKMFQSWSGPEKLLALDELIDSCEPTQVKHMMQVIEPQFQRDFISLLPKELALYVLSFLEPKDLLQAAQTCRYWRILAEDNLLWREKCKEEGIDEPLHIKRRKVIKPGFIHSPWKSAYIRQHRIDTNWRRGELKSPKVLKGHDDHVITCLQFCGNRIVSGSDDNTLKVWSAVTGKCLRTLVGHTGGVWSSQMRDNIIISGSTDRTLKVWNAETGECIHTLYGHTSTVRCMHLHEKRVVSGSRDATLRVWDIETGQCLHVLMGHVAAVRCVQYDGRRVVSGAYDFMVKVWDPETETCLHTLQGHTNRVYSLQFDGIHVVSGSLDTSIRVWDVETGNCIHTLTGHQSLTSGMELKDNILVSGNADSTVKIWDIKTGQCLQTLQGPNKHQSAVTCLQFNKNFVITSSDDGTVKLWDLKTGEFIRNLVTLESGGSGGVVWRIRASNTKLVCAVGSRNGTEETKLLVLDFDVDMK
Of the large screens only hits and unclear results are named; the others gave an inactive call.

COc1ccc(-n2c(SCC(=O)Nc3ccc([N+](=O)[O-])cc3Cl)nc3[nH]ncc3c2=O)cc1	TEAD-YAP inh 32
Cc1cc2c(=O)n(CC(=O)Nc3cccc(Cl)c3)cnc2s1	none
CCC(C)Nc1nc(-c2c[nH]c3ccccc23)cs1 (stereo not given)	FBW7 activator 3.9
COc1ccc(CN2CCNC(=O)C2CC(=O)N(C)Cc2ccncc2C)cc1OC (stereo not given)	none
O=C1C=CC(=NS(=O)(=O)c2ccc(C(=O)O)cc2)C=C1	MITF inh 56
COc1ccccc1N1CCN(c2nnnn2-c2ccccc2)CC1	TEAD-YAP inh 37
O=C1CCCC2=C1C(c1ccc(Cl)cc1)NC(=S)N2 (stereo not given)	none
COc1cccc2c1CC(c1nc3ccc(-c4ccnc(N)n4)cc3[nH]1)CO2 (stereo not given)	TEAD-YAP inh 50
Cc1ccc(S(=O)(=O)Nc2ccccc2C(=O)Nc2nc(-c3ccc(Cl)cc3)cs2)cc1	TEAD-YAP inh 53
COC(=O)c1c(NC(=O)COc2cc(C)c(Cl)c(C)c2)sc2c1C(C(=O)OC)CC2 (stereo not given)	none
O=C1NC(=S)S/C1=C/c1ccc([N+](=O)[O-])o1	MITF inh 74
O=C(CSc1cccc[n+]1[O-])Nc1ccccc1	none
O=C(NNC(=O)c1cccnc1SCc1cccc([N+](=O)[O-])c1)c1ccccn1	TEAD-YAP inh 39
O=C1NC(=O)/C(=C/c2ccc(-c3ccc(O)c(C(=O)O)c3)o2)S1	MITF inh 86
Cc1cccc(NC(=O)COc2ccc(S(=O)(=O)NC3CCCCC3)cc2)c1	none
c1ccc(CCNc2ncnc3ccccc23)cc1	none
O=C(CC1C(=O)NCCN1C1Cc2ccccc2C1)NCCc1cccs1 (stereo not given)	none
CCOC(=O)c1[nH]c(C)c(/C(C)=N\Nc2ccc([N+](=O)[O-])cc2[N+](=O)[O-])c1C	none
O=C(Nc1ccc(O)cc1C(=O)O)c1ccc([N+](=O)[O-])cc1	MITF inh 52
c1ccc(-c2nc3ccccc3s2)cc1	none
COc1ccc(CCNc2nc(Nc3ccc(N4CCOCC4)cc3)nc3c2ncn3-c2ccsc2)cc1	TEAD-YAP inh 62
c1csc(-c2nc(NC3CC3)c3ncn(-c4ccsc4)c3n2)c1	TEAD-YAP inh 34
O=C(NCC1CCCO1)C1CC(=O)N(CCc2ccccc2)C1 (stereo not given)	none
Cc1cccc2c1-c1sc(C(=O)NC3CC3)cc1CO2	none
COc1ccccc1C(=O)Nc1nc2ccc3sc(C)nc3c2s1	TEAD-YAP inh 52.4
Cc1nc2ccccc2c(=O)n1NCc1ccc(Br)cc1	none
COc1ccc(N2CCN(C(=O)c3ccc(CS(=O)c4ccc(C)cc4)o3)CC2)cc1 (stereo not given)	TEAD-YAP inh 56
COC(=O)C1=CN(CC2CCCO2)C=C(C(=O)OC)C1c1cccc(Oc2ccccc2)c1 (stereo not given)	FBW7 activator 2.4
CCOC(=O)N1CCN(S(=O)(=O)c2ccc(C(=O)Nc3ccc4nc(C)sc4c3)cc2)CC1	none
COc1ccccc1C(=O)Nc1cccc(N2CCC(NCc3ccsc3)CC2)c1	none
Cc1ccccc1Cn1nc(C)c(NC(=O)c2cc(C3CC3)on2)c1C	FBW7 activator 2.1
COc1cccc(N2C(=O)NC(=O)/C(=C/c3c(OC)ccc4ccccc34)C2=O)c1	none
Cc1ccccc1OCC(O)Cn1c(SCC(=O)O)nc2c1c(=O)[nH]c(=O)n2C (stereo not given)	none
N#Cc1c(-c2ccccc2F)c(C#N)c2nc3ccccc3n2c1N	TEAD-YAP inh 42
COc1ccc(-c2coc3c(C)c(OCCN4CCN(CCO)CC4)ccc3c2=O)cc1	none
CCc1ccc(-c2cn3nc(C)c(C)nc3n2)cc1	TEAD-YAP inh 92.1
CCCC1=C(C(=O)OCC)C(c2ccc3c(c2)OCO3)NC(=O)N1C (stereo not given)	none
Nc1ccc(OCc2ccc(COc3ccc(N)cc3)cc2)cc1	FBW7 activator 17
CN(C)c1ccc(Nc2nc(-c3cccs3)cs2)cc1	TEAD-YAP inh 70
COCCCNc1nc2nonc2nc1N1CCN2CCCC2C1 (stereo not given)	none
CN(C)/C=C1/S/C(=N/S(=O)(=O)c2ccccc2)N(C2CCCCC2)C1=O	FBW7 activator 2.5
CC(=O)N1C(=O)/C(=C2\SC(=O)NC2=O)c2ccccc21	none
CCC(=O)Nc1ccc(NC(=O)CSc2nnc(-c3cccs3)n2CC)c(C)c1	none
CC(=O)Nc1ccnn1C1CCN(Cc2cnc(-c3ccccc3)s2)CC1	TEAD-YAP inh 67
CC1CCN(CC(=O)Nc2ccc(Br)cc2)CC1	none
CCOc1ccc(-c2cc(C(=O)N/N=C(\C)c3cccs3)[nH]n2)cc1	TEAD-YAP inh 60
O=C(Cn1ccc2ccccc2c1=O)NCCC(=O)Nc1ccc(C(F)(F)F)cc1	none
Cc1cc(C)nc(SCc2cnc(-c3ccccc3)o2)n1	none
COc1ccc(C(=O)Nn2c(SCc3cccnc3)nc3ccccc3c2=O)cc1	TEAD-YAP inh 66.4
COC(=O)C12CC3CC(CC(NC(=O)c4cc5ccccc5[nH]4)(C3)C1)C2	none
CN(C)c1ccc(N2C(=O)CSC2=S)cc1	MITF inh 53.5
COc1ccc(-c2cnc3ccc(NCCc4ccccn4)nn23)cc1	TEAD-YAP inh 36
COc1ccc2[nH]c3c(=O)n(CCCCC(=O)NC4CC4)c(=S)[nH]c3c2c1	none
N#CCSc1nnc(Cc2ccccn2)o1	none
Fc1ccc(-c2cn3cc(Cl)ccc3n2)cc1	TEAD-YAP inh 37
C#CCOc1ccc(/C=C2\C(=O)NC(=O)N(c3ccc(C(=O)O)cc3)C2=O)cc1OC	none
CCOc1ccc2nc(NC3=NC(C)(C)CC(C)=N3)nc(C)c2c1	none
Fc1ccc(C(CNc2nc(-c3cccnc3)nc3ccccc23)N2CCOCC2)cc1 (stereo not given)	none
Cc1ccc(C(=O)N2CCN3C(=O)[C@@H]([C@H](C)O)NC(=O)[C@H]3C2)cc1	none
CC(C)c1ccc(NC(=O)CSc2nc3[nH]ncc3c(=O)n2-c2ccc(Cl)cc2)cc1	none
COc1ccc(CNC(=O)c2cc(-c3ccc(O)cc3)on2)cc1	TEAD-YAP inh 38
O=C(Cn1c(=O)[nH]c2ccccc21)NCc1ccc2c(c1)OCO2	TEAD-YAP inh 75
CCN(CC)c1ccc(/C=N/Nc2nn[nH]n2)c(O)c1	none
Cn1c2ccncc2c2cc([N+](=O)[O-])ccc21	TEAD-YAP inh 76
Oc1c(C(Nc2ncccn2)c2ccco2)ccc2cccnc12 (stereo not given)	none
Cn1c(-c2ccccc2)cn2cc(-c3ccc(F)cc3)nc12	TEAD-YAP inh 97
Cc1cccc(NC(=O)c2sc3nc(C)cc(C(F)(F)F)c3c2N)n1	TEAD-YAP inh 48.0
Cc1ccccc1OCC(=O)Nc1ncc(Cc2ccc(F)cc2)s1	TEAD-YAP inh 51
CC(=O)c1c(C)[nH]c(C(=O)OCC(=O)Nc2cccc(Cl)c2)c1C	TEAD-YAP inh 44
COc1cccc(C2C(C#N)=C(N)Oc3cc4ccccc4cc32)c1 (stereo not given)	TEAD-YAP inh 42.5
CCOC(=O)c1ccc(Oc2nc(NC)nc(OC)n2)cc1	FBW7 activator 1.9
Cc1cc(O)c(C=O)c2c1C(=O)Oc1c(C)c(O)c3c(c1O2)C(O)OC3=O (stereo not given)	none
CCc1ccccc1-n1c(=O)oc2ccc(Cl)cc2c1=O	TEAD-YAP inh 53.0
CCC(=O)Nc1nnc(-c2ccc3c(c2)CCCC3)o1	none
CCOc1ccc(NC(=S)c2ccccn2)cc1	TEAD-YAP inh 75
Clc1cccc(-c2cnc3ccc(NCCc4ccccn4)nn23)c1	TEAD-YAP inh 48
